Measured values: PubChem BioAssay (NCI)
The panel holds about 79,000 compounds, 15% with a hit somewhere; the sample as a whole holds those more often. The source made the active and inactive calls. Cut-off read from the data, not from the text of the source: active = growth inhibition above about 70%; inactive = the rest.

Assays:
[1] = NCI Yeast Anticancer Drug Screen. Data for the rad50 strain (AID 155);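 note: 0% = growth of vehicle-only cultures of the same strain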; details: S. cerevisiae rad50 strain growth inhibition; at 50.0 µM; active compounds read high
In short: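 Compounds were tested on a yeast strain with an engineered DNA damage repair alteration; the reported value is growth inhibition normalised to vehicle treatment.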

[2] = NCI Yeast Anticancer Drug Screen. Data for the mec2-1 strain (AID 157); details: S. cerevisiae mec2-1 strain, at 50.0 µM, active compounds read high
In short: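 Each compound was tested on mec2-1 yeast, a strain altered in DNA damage repair or cell cycle control. Growth inhibition is reported relative to vehicle.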

[3] = NCI Yeast Anticancer Drug Screen. Data for the sgs1 mgt1 strain (AID 161);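 note: 0% = growth of cultures given vehicle only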; details: S. cerevisiae sgs1 mgt1 strain, at 50.0 µM, active compounds read high
In short: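 Genetically altered yeast, compound exposure, growth inhibition relative to vehicle.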

[4] = NCI Yeast Anticancer Drug Screen. Data for the cln2 rad14 strain (AID 165);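 note: 0% = growth equal to vehicle treated cultures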; details: S. cerevisiae cln2 rad14 strain, at 50.0 µM, active compounds read high
In short: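 Test compounds were added to cln2 rad14 yeast cultures; inhibition of growth was then determined by comparison with vehicle treatment.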

[5] = NCI Yeast Anticancer Drug Screen. Data for the bub3 strain (AID 167); details: S. cerevisiae bub3 mutant strain, at 50.0 µM, active compounds read high
In short: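 Growth of a checkpoint-deficient yeast mutant is measured after compound exposure. Values represent inhibition relative to vehicle.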

[6] = NCI Yeast Anticancer Drug Screen. Data for the mlh1 rad18 strain (AID 175); details: S. cerevisiae mlh1 rad18 strain growth inhibition; at 50.0 µM; active compounds read high
In short: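 Inhibition values reflect reduced growth of mutant yeast versus vehicle-treated controls following compound exposure; the mutations affect DNA damage repair.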

Measured: growth inhibition

CCCNC(=S)N/N=C\C(C)=N\Nc1ccc(Cl)cc1
inactive: [1] 31.4% | [2] 16.2% | [3] 3.15% | [4] 36% | [5] 7.5% | [6] 17.2%

CSc1cccc(NC(=O)/C=C/C(=O)O)c1
inactive: [1] -3.05% | [2] 5.1% | [3] 16.3% | [4] -58.5% | [5] 6.65% | [6] -0.9%

O=C(NCCCCCCNC(=O)NCc1ccco1)NCc1ccco1
inactive: [1] -22.7% | [2] -28.2% | [3] -28.1% | [4] -15.7% | [5] 0.05% | [6] -19.9%

CCOC(=O)C1=C(NC(C)=O)Sc2ccccc2C1
inactive: [1] 27.9% | [2] 6.6% | [3] 1.8% | [4] -19.3% | [5] 2.45% | [6] 25%

COc1cc(C)nc2ccc(C(=O)c3ccccc3)cc12
inactive: [1] 31% | [2] 6.1% | [3] 31.6% | [4] 17.5% | [5] 10.4% | [6] 48%

CCN1C(=O)N(CC)C2(CC(=O)c3ccccc3O2)C1=O (stereo unspecified)
inactive: [1] 15.2% | [2] -3.45% | [3] 20.2% | [4] 7.15% | [5] 20.1% | [6] 19.6%

CCCCN(C)CCNc1cc(C)nc(Nc2nc3ccc(Cl)cc3[nH]2)n1
active: [1] 90% | [2] 96.2% | [3] 74.9% | [4] 96.6% | [5] 97.9% | [6] 96.2%

COc1cc(C2c3cc4c(cc3OC(NC3CCCCC3)C2C)OCO4)cc(OC)c1OC (stereo unspecified)
inactive: [1] -0.35% | [2] -9.4% | [3] -2.4% | [4] 27.8% | [5] 24.6% | [6] -20.9%

CCOC(=O)CC(C(=O)OCC)C(=O)OCC
inactive: [1] -7.4% | [2] -11.4% | [3] -8.1% | [4] -6.35% | [5] 5.45% | [6] -4.1%

CC(C)(C)c1cc(-c2c3nc(c(-c4cc(C(C)(C)C)cc(C(C)(C)C)c4)c4ccc([nH]4)c(-c4cc(C(C)(C)C)cc(C(C)(C)C)c4)c4nc(c(-c5cc(C(C)(C)C)cc(C(C)(C)C)c5)c5ccc2[nH]5)C=C4)C=C3)cc(C(C)(C)C)c1
inactive: [1] 19.8% | [2] 15.4% | [3] 24.2% | [4] 23.3% | [5] 2.6% | [6] 31.2%

CCCCCOC(=O)c1cccnc1
inactive: [1] -8.75% | [2] -16.1% | [3] -15% | [4] -0.2% | [5] 0.7% | [6] -1.5%

[Cu+2].[NH-]C(CC(=O)O)C(=O)O.[NH-]C(CC(=O)O)C(=O)O (stereo unspecified)
inactive: [1] -35.3% | [2] -11.7% | [3] -13.7% | [4] 64.4% | [5] -61.3% | [6] -3.45%

c1ccc(C(c2cccc3c2ccc2ccccc23)C(c2ccccc2)c2cccc3c2ccc2ccccc23)cc1 (stereo unspecified)
inactive: [1] 4.75% | [2] -9.6% | [3] -33.3% | [4] -19.6% | [5] -22.4% | [6] -12.7%

[O-]/[N+](=C\c1ccc(OCc2ccccc2)cc1)c1ccccc1
inactive: [1] 16.5% | [2] -18.4% | [3] -20.7% | [4] -2.65% | [5] -4.25% | [6] -13.5%

CCN(CC)c1nc2ccccc2o1
inactive: [1] -16.9% | [2] 16% | [3] 3.7% | [4] -36.8% | [5] -19.9% | [6] -9.2%

c1ccc(Cn2cccc2N=Nc2ccccc2)cc1
inactive: [1] 26.4% | [2] 2.8% | [3] 6.55% | [4] 6.8% | [5] -4% | [6] 14.3%

CC(C)C1OC2(C)OC(=N)C1(C#N)C(C#N)(C#N)C2C (stereo unspecified)
inactive: [1] -0.75% | [2] 2.2% | [3] -18.5% | [4] -10.7% | [5] -17.5% | [6] -13.8%

O=C1C2(CCCC13OC3c1ccccc1)OC2c1ccccc1 (stereo unspecified)
inactive: [1] -20.9% | [2] -11.1% | [3] -5.15% | [4] -14.4% | [5] 23.3% | [6] -3.6%

COc1ccc(C(CC(C)(C)C)c2ccc(OC)cc2)cc1
inactive: [1] -0.9% | [2] -9% | [3] 5.15% | [4] -44.5% | [5] -11.9% | [6] -11.1%

CC(=O)OC(C)(C)c1ccc2c(c1)C(=O)C[C@@H]1[C@](C)(C#N)CCC[C@]21C
inactive: [1] 46.6% | [2] 0.3% | [3] -2.75% | [4] -5.35% | [5] 52.1% | [6] 35.5%

CCC(C)NC(=O)C1C2CCC(C2)C1C(=O)NC(C)CC (stereo unspecified)
inactive: [1] 10.7% | [2] -2.9% | [3] -10.2% | [4] -18.9% | [5] -7.5% | [6] 7%

COc1ccc(C2C(Cl)C(=O)N2NC(=O)c2ccccc2O)cc1OC (stereo unspecified)
inactive: [1] 2.85% | [2] -12.1% | [3] -18.6% | [4] 15.4% | [5] -22.4% | [6] -34.1%

Nc1[nH]c(=S)nc2snnc12
inactive: [1] 3% | [2] -6.6% | [3] 9.4% | [4] 11.2% | [5] 3.1% | [6] 14.8%

CCOC(=O)N(C)C
inactive: [1] 18.9% | [2] 12.8% | [3] 3.65% | [4] 11.1% | [5] 12.1% | [6] 8%

Nc1nc(C2CCCCC2)cs1
inactive: [1] 54.2% | [2] 29.8% | [3] 31.1% | [4] 16.1% | [5] 14.9% | [6] 20.4%

O=C1NC(=Nc2ccccc2Cl)SC1C(=O)Nc1ccc([N+](=O)[O-])cc1[N+](=O)[O-] (stereo unspecified)
inactive: [1] 8.1% | [2] 7.85% | [3] -34.4% | [4] -28.6% | [5] 7.6% | [6] -12.1%

CC(C)(CO[C@H]1C[C@H]2CC[C@@]1(C)C2(C)C)[N+](=O)[O-]
inactive: [1] 25.4% | [2] -7% | [3] 50% | [4] -17.4% | [5] 12.9% | [6] 18.4%

O=C(O)CS/C(=N\S(=O)(=O)c1ccccc1)Nc1cccc(Cl)c1
inactive: [1] -2.85% | [2] -24.9% | [3] 19.1% | [4] 12% | [5] 5.45% | [6] -7.85%

CNC(=S)NNC1=NCCCN1
inactive: [1] -48.5% | [2] -10.2% | [3] -25.9% | [4] 13.8% | [5] 9.75% | [6] -9.9%

COc1ccc(C(Cc2ccccc2Cl)N(CCO)CCO)cc1 (stereo unspecified)
inactive: [1] -7% | [2] -5.3% | [3] -9.1% | [4] -19.2% | [5] 5.5% | [6] -5.2%

CCCCCCCCCC(C)(O)C(N)=O (stereo unspecified)
inactive: [1] 15.1% | [2] -6.15% | [3] 13.2% | [4] -21.6% | [5] -5.65% | [6] 9.65%

CCCCN(CCCC)c1ccc(N=C(C#N)c2ccc(N(CCCC)CCCC)cc2)cc1
inactive: [1] -21.4% | [2] -14.2% | [3] 14% | [4] -38.8% | [5] -3% | [6] 19.5%

CCN(CC)c1ccc(N=Nc2ccc([N+](=O)[O-])cc2OC(=O)/C=C/c2ccccc2)c(OC(=O)/C=C/c2ccccc2)c1
inactive: [1] -17.6% | [2] -47.9% | [3] -12.9% | [4] 5.6% | [5] -32.5% | [6] -22.8%

Cc1cc(C(c2ccc(Nc3ccccc3)cc2)c2ccc(Nc3ccccc3)cc2)ccc1Nc1ccccc1
inactive: [1] 2.35% | [2] -4.65% | [3] 7.5% | [4] -7.05% | [5] 5.5% | [6] -19.1%

Nc1c(Cl)ncnc1NCCN1CCOCC1
inactive: [1] -3.85% | [2] 1.9% | [3] 1.55% | [4] -22.1% | [5] -17.5% | [6] -18.4%

CCOCC(=O)N[C@H]1CCc2cc(OC)c(OC)c(OC)c2-c2ccc(SC)c(=O)cc21
inactive: [1] 10.7% | [2] 26.9% | [3] 12.2% | [4] -53.6% | [5] -8.3% | [6] 47.1%
